For 36 molecules, fold change permeability results are on record in PubChem BioAssay.

Values joined by “and” are separate entries in the source; they are usually repeats but may differ in a detail not shown here. Equal entries are not always repeated. The source holds several records for some structures; these can differ, active in one and inactive in another. Active and inactive are the calls of the source. Cut-off read from the data, not from the text of the source: active = fold change permeability below about 0.7 or above about 1.3; inactive = in between.

This experiment is described as follows: modulators of brain endothelial barrier permeability, primary screen, cell-based, FITC-avidin fluorescence, HTS (AID 1963498). Note: test concentration not given here. Particulars: actives lie on both sides.
For `c1ccc2sc(C3(N4CCCCC4)CCCCC3)cc2c1`, the fold change permeability is 1 (inactive). The result for `O=C(O)CC[N+](=O)[O-]` reads 0.9 (inactive); that for `NCCc1c[nH]c2ccc(O)cc12`, 1 (inactive); that for `CCN1C[C@]2(COC)[C@H](O)C[C@H](OC)[C@]34C1[C@H]([C@H](OC)[C@H]23)[C@]1(OC(C)=O)[C@H]2[C@@H](OC(=O)c3ccccc3)[C@](O)(C[C@H]24)[C@@H](OC)[C@@H]1O`, 1 (inactive). Consider `CP(=O)(O)C1=CCNCC1`, for which the fold change permeability was 1.4 (active). The same measure for `S=C(NC1CCCCC1)N1CCC(c2cnc[nH]2)CC1`: 1.6 (active); for `COc1cc(C(O)CN)ccc1O` (stereo unspecified): 0.9 (inactive). The same measure for `CN1CC[C@@]2(C)c3cc(O)ccc3N(C)C12` (stereo partly specified): 1.3 (active); for `CC(C)(O)[C@@H]1C2OC(=O)C1[C@]1(O)C[C@H]3O[C@]34C(=O)O[C@H]2[C@]14C` (stereo partly specified) (tested in a mixture with another compound): 1.1 (inactive). The result for `Clc1ccc(CO/N=C(\Cn2ccnc2)c2ccc(Cl)cc2Cl)c(Cl)c1` reads 1.6 (active); that for `C[C@@H]1[C@@H]2Cc3ccc(O)cc3[C@@]1(C)CCN2CC1CC1`, 1.3 (active). `N[C@@H]1C[C@H]1c1ccccc1`: the fold change permeability is 0.9 (inactive).

As for `NN=C(N)N`, the fold change permeability was 1.2 (inactive) and 1 (inactive). The result for `CC[N+](CC)(CC)CC` reads 1.1 (inactive).

As to `O=C(N[C@H]1CN2CCC1CC2)c1ccc(Cl)cc1`, the fold change permeability was 1.3 (active). The same measure for `CC[C@@H]1C(=O)OC[C@@H]1Cc1cncn1C`: 1.3 (active) and 1.2 (inactive). As to `CCCCCCCCCCCCCC(=O)O[C@@H]1[C@@H](C)[C@@]2(O)[C@@H](C=C(CO)C[C@]3(O)C(=O)C(C)=C[C@@H]23)[C@@H]2C(C)(C)[C@]12OC(C)=O`, the fold change permeability was 1.1 (inactive). Regarding `CC[C@@H](C(N)=O)N1CCCC1=O`, the fold change permeability was 0.9 (inactive).

Take `CO[C@H]1CC[C@@H](O[C@H]2C[C@H]([C@]3(C)CC[C@]4(C[C@H](O)[C@@H](C)[C@@H]([C@@H](C)/C=C(\C)C(=O)[C@H](C)C[C@H](C)C(=O)O)O4)O3)O[C@]3(O[C@@H]([C@H]4O[C@@](O)(CO)[C@H](C)C[C@@H]4C)C[C@@H]3C)[C@@H]2C)O[C@@H]1C`: the fold change permeability was 1.3 (active). On to `CC(C)(C)c1cc(C(C)(C)C)c2c(c1)C(O)(C(F)(F)F)C(=O)O2` (stereo unspecified), for which the fold change permeability was 1.2 (inactive). The same measure for `C[C@]12CCC3C(CC[C@H]4C[C@H](O)CC[C@]34C)C1CC[C@@H]2C(=O)CO` (stereo partly specified): 1.1 (inactive); for `CCCCc1ccc(C(=O)O)nc1`: 0.8 (inactive); for `COC(=O)N1CCN(C(=O)Cc2ccc(Cl)c(Cl)c2)C(CN2CCCC2)C1` (stereo unspecified): 1.3 (active). Consider `C[N+](C)(C)CC(=O)O`, for which the fold change permeability is 1 (inactive).

With `CC(C)Oc1cccnc1N(C)C1CCN(Cc2ccccc2)CC1`, the fold change permeability is 1.5 (active). Turning to `COc1cc2c(c(OC)c1OC)-c1ccc(SC)c(=O)cc1[C@@H](NC(C)=O)CC2`, the fold change permeability was 1.7 (active). In the case of `c1ccc(C2CC2)c(OCC2=NCCN2)c1`, the fold change permeability is 1 (inactive). Take `O=C1C=CC(=O)C=C1`: the fold change permeability was 1 (inactive). The same measure for `CN[C@@H]1C[C@@H](c2ccc(Cl)c(Cl)c2)c2ccccc21`: 1.2 (inactive).

Turning to `Cc1cccc(C)c1NC1=NCCCS1`, the fold change permeability was 1.9 (active). As for `Nc1ccncc1`, the fold change permeability was 0.9 (inactive). Regarding `Oc1ccc2c3c1O[C@H]1c4[nH]c5ccccc5c4C[C@@]4(O)[C@@H](C2)N(CC2CC2)CC[C@]314`, the fold change permeability was 1 (inactive). The same measure for `C[N+]1(C)C2CCC1CC(OC(=O)C(CO)c1ccccc1)C2` (stereo unspecified): 1.1 (inactive); for `COc1cc2c3c(c1OC)-c1ccccc1C[C@H]3N(C)CC2`: 1.9 (active). The result for `CC(=O)c1c(O)c(C)c(O)c(Cc2c(O)c3c(c(C(=O)/C=C/c4ccccc4)c2O)OC(C)(C)C=C3)c1O` reads 2 (active). The result for `O=[N+]([O-])c1ccc2nc(N3CCNCC3)ccc2c1` reads 1 (inactive).
